The list is not random: actives were taken first. Their share in the collection is about 3.5%.
Anthrax LF prot = anthrax lethal factor protease inhibition | P15917 | multiplex microsphere protease cleavage assay, LF | inhibition, % at 10 µM | actives 0.12% (n = 360,000) | AID 588501; note: plate controls were buffer without enzyme for full effect and enzyme alone for no effect
Target sequence (P15917 whole entry, looked up): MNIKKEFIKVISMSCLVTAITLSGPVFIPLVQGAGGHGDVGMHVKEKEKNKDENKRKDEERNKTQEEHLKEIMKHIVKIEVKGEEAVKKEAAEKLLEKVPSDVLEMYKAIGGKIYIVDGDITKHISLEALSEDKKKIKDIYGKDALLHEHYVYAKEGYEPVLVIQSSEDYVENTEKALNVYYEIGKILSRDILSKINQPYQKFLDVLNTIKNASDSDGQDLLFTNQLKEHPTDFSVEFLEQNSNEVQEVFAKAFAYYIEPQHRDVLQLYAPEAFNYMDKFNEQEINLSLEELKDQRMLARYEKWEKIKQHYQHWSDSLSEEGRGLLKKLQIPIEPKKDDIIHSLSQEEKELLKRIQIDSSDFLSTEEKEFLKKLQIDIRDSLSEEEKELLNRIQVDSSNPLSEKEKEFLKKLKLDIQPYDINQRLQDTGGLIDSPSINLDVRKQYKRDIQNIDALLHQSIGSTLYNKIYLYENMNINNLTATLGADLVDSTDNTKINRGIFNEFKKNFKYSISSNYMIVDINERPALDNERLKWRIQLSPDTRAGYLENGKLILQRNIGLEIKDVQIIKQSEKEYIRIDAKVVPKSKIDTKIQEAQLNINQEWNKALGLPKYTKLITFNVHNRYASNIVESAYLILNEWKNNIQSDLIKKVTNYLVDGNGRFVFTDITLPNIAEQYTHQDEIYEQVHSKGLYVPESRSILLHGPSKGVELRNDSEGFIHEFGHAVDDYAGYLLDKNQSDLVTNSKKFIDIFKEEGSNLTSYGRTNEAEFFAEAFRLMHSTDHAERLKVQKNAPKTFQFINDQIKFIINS
Autofluor counter = flagged as autofluorescent in microsphere protease counterscreen; fluorescence intensity (test concentration not listed); actives 3.1% (n = 360,000); AID 624483; compound autofluorescence counterscreen, microsphere flow cytometry; active compounds read high; in the data active = fluorescence intensity above about 16000; inconclusive = no clear call, values can overlap the other calls
BoNT-F LC inh = inhibitors of Botulinum neurotoxin F light chain protease. inhibition, % at 10 µM. actives 0.22% (n = 360,000). Multiplex microsphere protease cleavage assay, flow cytometry; in the data active = inhibition above about 35%, passing the limit was not always enough; inconclusive = no clear call, values can overlap the other calls; note: plate controls were buffer without enzyme for full effect and enzyme alone for no effect
BoNT-A LC inh2 = BoNT A light chain protease inhibition; inhibition, % at 10 µM; AID 588499; multiplex microsphere protease substrate cleavage, flow cytometry; actives 0.17% (n = 360,000); note: plate controls were buffer without enzyme for full effect and enzyme alone for no effect
* marks the source's active call; other numbers are inactive results; ? = inconclusive. Cut-off read from the data, not from the text of the source, unless noted: active = inhibition above about 30%; inconclusive = no clear call, values can overlap the other calls; inactive = below that.

SMILES	Anthrax LF prot	Autofluor counter	BoNT-F LC inh	BoNT-A LC inh2
O=C(c1ccc(Cl)cc1Cl)c1ncc(C(F)(F)F)cc1Cl	-3	11676	0	-1
O=C(Nc1nccc(-c2cccs2)n1)c1ccccc1Cl	2	19543*	2	2
Cc1cc(C)cc(C(=O)O/N=C(\N)c2ccc(Br)cc2)c1	-12	20148*	6	5
O=C(CSc1ncn[nH]1)NCCC(c1ccccc1)c1ccccc1	2	2373	-5	0
C/C(COc1ccccc1)=N\NC(=O)c1nnn(-c2nonc2N)c1CSc1ccccc1	-1	5859	-4	-2
Cc1ccc(NC(=O)CCc2c(C)nc3ncnn3c2C)cc1	-5	8994	-3	0
C(#Cc1ccc(C#CCN2CCOCC2)cc1)CN1CCOCC1	-2	17459*	-3	-2
Cc1cc(C)nc(N2CCC(C(=O)NC3CCCc4ccccc43)CC2)n1 (stereo not drawn)	0	19820*	8	6
Nc1nonc1C(=O)NCCNCc1cc(Br)ccc1OCc1ccc(F)cc1	-9	19634*	-14	?
Cc1ccc(NC2=NC(c3ccc(O)cc3)n3c(nc(C)cc3=O)N2)cc1 (stereo not drawn)	1	22829*	-4	?
CCN(CC)CCOc1ncnc2c1oc1ccccc12	0	19366*	5	?
COc1ccc(N(C)C(=O)Cc2c(C(=O)O)n(C)c3ccccc23)c(OC)c1	14	3385	-20	2
COc1cc2ncnc(NCc3ccccc3)c2cc1OC	0	2424	-4	0
CCc1ccc(NC(=O)CN(c2cccc(C)c2)S(C)(=O)=O)cc1	-2	23603*	-4	-1
CSc1nncc(=O)[nH]1	2	21213*	-4	-2
COc1ccc(N2CCN(C(=O)c3ccc(S(=O)(=O)N4CCOCC4)cc3)CC2)cc1	2	22765*	2	0
CC1(C(=O)NC2CCCC2)CCC(=O)N1Cc1cccs1 (stereo not drawn)	-4	22707*	-4	?
CCOC(=O)c1ccc(N2CN=C3SCC(=O)N3C2)cc1	0	23262*	-3	?
CC(NC(=O)c1ccccc1F)c1nnc(SCC(=O)Nc2nccs2)n1C (stereo not drawn)	2	5253	7	0
C=CCNC(=O)/C(C#N)=C/c1cn(-c2ccccc2)nc1-c1cccs1	-3	2068	-8	-1
Cc1cc2ccccc2n1CCNC(=O)c1ccc(S(=O)(=O)N2CCOCC2)cc1	-100	1079	-128	29
O=C(OCC#CCSc1nc2ccccc2s1)c1ccco1	0	19554*	3	0
O=C(Nc1ccc2c(c1)OCCO2)c1cccc(S(=O)(=O)N2CCOCC2)c1	-1	23080*	1	1
COC(=O)COc1ccc(S(=O)(=O)NCCC2=CCCCC2)cc1C	-1	22566*	-9	-7
COc1ccc2ccccc2c1CN1CCCC(CO)C1 (stereo not drawn)	-14	22577*	-4	?
SMILES	Anthrax LF prot	Autofluor counter	BoNT-F LC inh	BoNT-A LC inh2
CCCCNS(=O)(=O)c1ccc(NS(=O)(=O)c2c(C)cc(C)cc2C)cc1	0	16873*	-4	?
CCCCN(C)C1=CC2=CC(=C(C#N)C#N)CCC2CC1 (stereo not drawn)	38*	49793*	109*	9
C[C@]1(CC/C(=C/CO)CO)[C@H](C=O)CC[C@@]23COC(=O)C2=CCC[C@@H]31	-17	4117	-18	-1
c1ccc2c(c1)oc1c(Nc3ccc4c(c3)OCCO4)ncnc12	-4	19956*	2	2
CCOC(=O)CSc1nnc(-c2ccc(S(=O)(=O)NCc3cccs3)cc2)o1	-10	15856	-1	0
Cc1ccc(C(=O)NC2CCCc3ccccc32)o1 (stereo not drawn)	-5	22743*	0	-1
COC(=O)[C@@]1(Cc2ccc(F)cc2)[C@H]2c3cc(C(=O)N4CCCC4)n(C)c3C[C@H]2CN1C(=O)c1ccccc1	6	4468	7	0
O=C(Nc1nc(OCCN2CCCC2=O)cnc1/C=C\c1ccccc1)c1cc2ccccc2s1	-7	3479	-2	0
COc1ccc(NC(=O)N2CCn3c2nc2ccccc23)cc1	-1	19709*	0	1
CCc1c(C)nc2ncnn2c1N1CCC(C(=O)Nc2cccc(C(C)=O)c2)CC1	-2	9669	5	0
CCNC(=O)NC(=O)CSc1ccc(S(=O)(=O)N2CCCCC2)cn1	1	3925	-2	0
C[C@H](CO)N1C[C@H](C)[C@@H](CN(C)Cc2cncnc2)Oc2cc(Br)ccc2S1(=O)=O	-5	3576	0	0
CC(=O)c1c(N2CCC(C(N)=O)CC2)nc(=S)n(-c2ccccc2)c1C	-3	22860*	-1	0
COc1ccc(-c2oc3ncnc(N)c3c2-c2ccccc2)cc1	1	21630*	4	3
COCCN1C(=O)COc2ccccc2C1C(=O)NC(C)(C)C (stereo not drawn)	-3	5080	-1	0
Cc1ccc(C(=O)NCC(C)NC(=O)c2ccc(C)c(C)c2)cc1C (stereo not drawn)	-4	5294	10	0
Cc1ccc(SC(C)C(=O)Nc2cccc(N(C)S(C)(=O)=O)c2)cc1 (stereo not drawn)	-15	19657*	10	6
O=C(c1cccs1)N1CCCC(c2nc3c(nnn3Cc3ccccc3Cl)c(=O)[nH]2)C1 (stereo not drawn)	1	4509	-8	-1
Cc1cc(C)c2c(c1)/C(=C/C(=O)c1ccc(Br)s1)C(=O)N2	-5	21983*	-8	?
O=C(CSc1nc2ccccc2c(=O)n1Cc1ccco1)NCc1ccco1	-2	8565	-4	0
CN(C)C(=O)N1CCCC(C(=O)NCc2ccccc2)C1 (stereo not drawn)	-2	9295	7	2
Cc1cccc(NC(=O)c2nc[nH]c2C(=O)Nc2ccccc2F)c1	-2	3577	2	0
COc1cc(C2=NOC(C(=O)NCc3ccc(F)cc3)C2)cc(OC)c1OC (stereo not drawn)	0	17938*	-6	-2
O=C(O)c1cc2cc(Cl)ccc2oc1=O	-2	22395*	3	1
O=C(Nc1cccc(Br)c1)c1ccn[nH]1	-4	21776*	-5	-3
SMILES	Anthrax LF prot	Autofluor counter	BoNT-F LC inh	BoNT-A LC inh2
Cc1ccc(N(C(=O)Cn2nnc(-c3ccccc3)n2)C(C(=O)NC2CCCCC2)c2ccccn2)cc1C (stereo not drawn)	0	1875	-4	0
Cc1ccc(C)c(CSc2ccc3nnc(-c4ccccn4)n3n2)c1	-5	4461	-2	0
Cc1ccc(C)c(N(C(=O)c2snc(C(N)=O)c2N)C(C(=O)NCC2CCCO2)c2ccc(C)o2)c1 (stereo not drawn)	21	3685	-24	-4
O=C(NC1CCCCC1)c1ccc(CNc2ccccc2)o1	2	4151	6	0
c1ccc2c(c1)nc1n2C2(N3CCOCC3)CCCC2C1N1CCOCC1 (stereo not drawn)	-2	20620*	-4	-1
CCN(CC)C(=O)CSc1nc2c(sc(=S)n2-c2ccccc2)c(=O)n1Cc1ccco1	-3	21125*	6	2
N/C(=N\OC(=O)c1cccc(Cn2cc(C(F)(F)F)ccc2=O)c1)c1ccc(Cl)cc1	4	4131	?	1
Cc1cc(C)nc(/N=C(\N)C2=C(O)CC(C)(C)CC2=O)n1	-2	21038*	-4	0
Cc1ccc(C(=O)Nn2c(O)c(C=C3N=c4ccccc4=N3)sc2=S)cc1	69*	6339	64*	78*
